According to PubChem BioAssay (Tox21):
“And” between values parts separate entries of the source, which are not always exact repeats. Identical values can stand only once. Results filed as inconclusive are left out. Some compounds were tested as several samples or in several runs, with calls that do not always agree. The source made the active and inactive calls. Calls follow the shape of the dose curve; as a rule, active = well fitted curve in the direction sought with a large enough effect in the repeat runs; inconclusive = weak or mixed curves; inactive = no such curve, though single readings can be large; an effect the other way counts as inactive or inconclusive.

Tests used:
[1] = A CellTox Green Cytotoxicity Assay to monitor cytotoxicity in HepG2 cells - 0 hour (AID 1224882); also: nearly all actives have a fitted effect of over 35% in size; also: potency is read from the fitted curve at half-maximal effect
How it was run: (§1)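 Continuous culture of HepG2 cells with a membrane-impermeant DNA dye; rising fluorescence marks dead cells. Compound exposure lasted up to 40 h at 37 C, with reads every 8 h from 0 h.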

[2] = A CellTox Green Cytotoxicity Assay to monitor cytotoxicity in HepG2 cells - 32 hour (AID 1224883); also: nearly all actives have a fitted effect of over 50% in size; also: potency is read from the fitted curve at half-maximal effect
How it was run: as §1

[3] = A CellTox Green Cytotoxicity Assay to monitor cytotoxicity in HEK293 cells - 8 hour (AID 1224884); also: nearly all actives have a fitted effect of over 35% in size; also: potency is read from the fitted curve at half-maximal effect
How it was run: (§2)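 Each value comes from one timepoint of a single continuous run in which HEK293 cells with CellTox Green were exposed to compound for up to 40 h at 37 C, dye fluorescence rising with cell death.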

[4] = qHTS RealTime-Glo MT Cell Viability Assay in HepG2 cells - 16 hour (AID 1224885); also: nearly all actives have a fitted effect of over 50% in size; also: potency is read from the fitted curve at half-maximal effect
How it was run: (§3)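 Compound treatment began 5 h after plating HepG2 cells (600/well) with NanoLuc luciferase and prosubstrate. Plates stayed at 37 C for 40 h; luminescence was captured at six time points, 0 h through 40 h.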

[5] = qHTS RealTime-Glo MT Cell Viability Assay in HEK293 cells - 24 hour (AID 1224886); also: nearly all actives have a fitted effect of over 50% in size; also: potency is read from the fitted curve at half-maximal effect; as to activity change, negative = cytotoxicity: top concentration of the series differs between compounds
How it was run: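 Quantitative high-throughput screen of the Tox21 10K library in HEK293: cells and RealTime-Glo reagents plated together, compound added at 5 h, luminescence monitored through 40 h at 37 C.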

[6] = qHTS RealTime-Glo MT Cell Viability Assay in HEK293 cells - 8 hour (AID 1224887); also: nearly all actives have a fitted effect of over 50% in size; also: potency is read from the fitted curve at half-maximal effect; as to activity change, negative = cytotoxicity: top concentration of the series differs between compounds
How it was run: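 qHTS format; HEK293 cells with NanoLuc/prosubstrate reagent, 37 C/5% CO2 for 5 h pre-dosing; compounds 23 nL in DMSO; luminescence at each time point reflects viable cells.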

[7] = A CellTox Green Cytotoxicity Assay to monitor cytotoxicity in HEK293 cells - 16 hour (AID 1224888); also: nearly all actives have a fitted effect of over 35% in size; also: potency is read from the fitted curve at half-maximal effect
How it was run: as §2

[8] = qHTS RealTime-Glo MT Cell Viability Assay in HepG2 cells - 0 hour (AID 1224889); also: nearly all actives have a fitted effect of over 50% in size
How it was run: as §3

[9] = A CellTox Green Cytotoxicity Assay to monitor cytotoxicity in HepG2 cells - 8 hour (AID 1224890); also: nearly all actives have a fitted effect of over 45% in size; also: potency is read from the fitted curve at half-maximal effect
How it was run: as §1

[10] = qHTS assay to identify small molecule antagonists of the estrogen receptor alpha (ER-alpha) signaling pathway using the BG1 cell line in the presence of 0.1 nM 17-beta-estradiol - cell viability counter screen (AID 1259241); also: nearly all actives have a fitted effect of over 40% in size
How it was run: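 Cytotoxicity counter-screen: live-cell protease activity measured by fluorescence (30 min reagent step) in the same wells. Cells were VM7Luc4E2 with endogenous ER-alpha and ERE-driven luciferase, treated 22 hr at 37C alongside 0.1 nM 17beta-estradiol final.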
% is scaled to controls: 0 for no effect and ±100 for the full control effect.

CCC(CO)(CO)COCC(CC)(CO)CO
inactive: Potency [1] | Potency [2] | Potency [3] | Potency [4] | Potency [5] | Potency [6] | Potency [7] | Potency [8] | Potency [9]

CC(C)(O)CCC(C)(C)O
inactive: Potency [1] | Potency [2] | Potency [3] | Potency [4] | Potency [5] | Potency [6] | Potency [7] | Potency [8] | Potency [9]

Nc1ccc2cc3ccccc3cc2c1
inactive: Potency [1] | Potency [2] | Potency [3] | Potency [4] | Potency [5] | Potency [6] | Potency [7] | Potency [8] | Potency [9]

c1ccc2cc3c(ccc4ccccc43)cc2c1
inactive: Potency [1] | Potency [2] | Potency [3] | Potency [4] | Potency [5] | Potency [6] | Potency [7] | Potency [8] | Potency [9]

CC(C)C(=O)c1c(C(C)C)nn2ccccc12
inactive: Potency [1] | Potency [2] | Potency [3] | Potency [4] | Potency [5] | Potency [6] | Potency [7] | Potency [8] | Potency [9] | Potency [10]

COc1ccc(Cc2cnc(N)nc2N)cc1OC
inactive: Potency [1] | Potency [2] | Potency [3] | Potency [4] | Potency [5] | Potency [6] | Potency [7] | Potency [8] | Potency [9] | Potency [10]

CC(=O)Nc1ccc(C(=O)CCl)cc1
inactive and 19.5 µM (active): Potency [2] | Potency [5]
inactive: Potency [1] | Potency [3] | Potency [4] | Potency [6] | Potency [7] | Potency [8]

CN1C(=O)c2ccc([N+](=O)[O-])cc2C1=O
inactive: Potency [1] | Potency [2] | Potency [3] | Potency [4] | Potency [5] | Potency [6] | Potency [7] | Potency [8] | Potency [9] | Potency [10]

Cc1cccc(O)c1C
inactive and 22.5 µM (active): Potency [3]
inactive: Potency [1] | Potency [2] | Potency [4] | Potency [5] | Potency [6] | Potency [7] | Potency [8] | Potency [9]

CC(N)=O
inactive: Potency [1] | Potency [2] | Potency [3] | Potency [4] | Potency [5] | Potency [6] | Potency [7] | Potency [8] | Potency [9] | Potency [10]

CCCCOCCOC(=O)c1ccccc1C(=O)OCCOCCCC
inactive: Potency [1] | Potency [2] | Potency [3] | Potency [4] | Potency [5] | Potency [6] | Potency [7] | Potency [8] | Potency [9] | Potency [10]

CCCN[C@H]1CCc2nc(N)sc2C1
inactive: Potency [1] | Potency [2] | Potency [3] | Potency [4] | Potency [5] | Potency [6] | Potency [7] | Potency [8] | Potency [9] | Potency [10]

Cc1ccnc2c1NC(=O)c1cccnc1N2C1CC1
inactive: Potency [1] | Potency [2] | Potency [3] | Potency [4] | Potency [5] | Potency [6] | Potency [7] | Potency [8] | Potency [9]

CC(=O)N[C@@H](CS)C(=O)O
inactive: Potency [1] | Potency [2] | Potency [3] | Potency [4] | Potency [5] | Potency [6] | Potency [7] | Potency [8] | Potency [9] | Potency [10]

CCCNC(C)C(=O)Nc1ccccc1C (stereo unspecified)
inactive: Potency [1] | Potency [2] | Potency [3] | Potency [4] | Potency [5] | Potency [6] | Potency [7] | Potency [8] | Potency [9] | Potency [10]

Cc1occc(=O)c1OC(=O)C(C)C
inactive: Potency [1] | Potency [2] | Potency [3] | Potency [4] | Potency [5] | Potency [6] | Potency [7] | Potency [8]

C[N+]1([O-])CCOCC1
inactive: Potency [1] | Potency [2] | Potency [3] | Potency [4] | Potency [5] | Potency [6] | Potency [7] | Potency [8] | Potency [9] | Potency [10]

CCCCCCCCCCCCCCCCCl
inactive: cytotoxicity [1] 7.68% [at 15.8 µM] | cytotoxicity increase [2] 1.23% [at 15.8 µM] | cytotoxicity increase [3] 2.79% [at 15.8 µM] | activity change, negative = cytotoxic [4] 0.939% [at 15.8 µM] | activity change, negative = cytotoxicity [5] 0.956% [at 15.8 µM] | activity change, negative = cytotoxicity [6] 1.34% [at 15.8 µM] | activity change [7] 5.27% [at 15.8 µM, stronger effect = higher value] | activity change, negative = cytotoxicity [8] -0.916% [at 15.8 µM] | cytotoxicity increase [9] 3.53% [at 15.8 µM] | activity change, negative = cytotoxicity [10] 9.43% [at 19 µM]

CN(C)c1ccc2nc3ccc(=[N+](C)C)cc-3sc2c1
active: Potency [4] 14.9 µM and 17.4 µM and 19 µM | Potency [5] 2.36 µM and 2.19 µM and 2.68 µM | Potency [6] 2.97 µM and 2.75 µM and 3.01 µM
inactive: Potency [1] | Potency [2] | Potency [3] | Potency [7] | Potency [8] | Potency [9]

Cc1cc(OCCOCC[N+](C)(C)Cc2ccccc2)ccc1C(C)(C)CC(C)(C)C
inactive: Potency [1] | Potency [8]
active: Potency [2] 15.4 µM and 9.52 µM | Potency [3] 23.9 µM | Potency [4] 17.3 µM and 21.3 µM | Potency [5] 12.2 µM and 8.49 µM | Potency [6] 48.7 µM and 23.9 µM | Potency [7] 38.7 µM and 23.9 µM | Potency [9] 21.7 µM and 21.3 µM

Cc1cccc2n[nH]nc12
inactive: Potency [1] | Potency [2] | Potency [3] | Potency [4] | Potency [5] | Potency [6] | Potency [7] | Potency [8] | Potency [10]
inactive and 43.6 µM (active): Potency [9]

O=C(O)CCc1ccccc1
inactive: Potency [1] | Potency [2] | Potency [3] | Potency [4] | Potency [5] | Potency [6] | Potency [7] | Potency [8] | Potency [9] | Potency [10]

NC(N)=Nc1nc(CSCC/C(N)=N/S(N)(=O)=O)cs1
inactive: Potency [1] | Potency [2] | Potency [3] | Potency [4] | Potency [5] | Potency [6] | Potency [7] | Potency [8] | Potency [9] | Potency [10]

CC(C)CCOC(=O)c1ccc(N(C)C)cc1
inactive: Potency [1] | Potency [2] | Potency [3] | Potency [4] | Potency [5] | Potency [6] | Potency [7] | Potency [8] | Potency [9] | Potency [10]

CCn1c2ccccc2c2cc(N)ccc21
inactive: Potency [1] | Potency [2] | Potency [3] | Potency [4] | Potency [5] | Potency [6] | Potency [7] | Potency [8]

CC(=O)CC(=O)Nc1ccc2[nH]c(=O)[nH]c2c1
inactive: Potency [1] | Potency [2] | Potency [3] | Potency [4] | Potency [5] | Potency [6] | Potency [7] | Potency [8] | Potency [9]

O=C(O)CP(=O)(O)O
inactive: Potency [1] | Potency [2] | Potency [3] | Potency [4] | Potency [5] | Potency [6] | Potency [7] | Potency [8] | Potency [9]

CC(C)(C)NCC(O)c1cc(O)cc(O)c1 (stereo unspecified)
inactive: Potency [1] | Potency [2] | Potency [3] | Potency [4] | Potency [5] | Potency [6] | Potency [7] | Potency [8] | Potency [9] | Potency [10]

c1ccc2c(c1)CCCC2C1=NCCN1 (stereo unspecified)
inactive: Potency [1] | Potency [2] | Potency [3] | Potency [4] | Potency [5] | Potency [6] | Potency [7] | Potency [8] | Potency [9] | Potency [10]

OCCN1CCNCC1
active: Potency [5] 7.9 µM
inactive: Potency [1] | Potency [2] | Potency [3] | Potency [4] | Potency [6] | Potency [7] | Potency [8] | Potency [9]

CCOc1ccc2c(c1)C(C)=CC(C)(C)N2
inactive: Potency [1] | Potency [2] | Potency [3] | Potency [4] | Potency [5] | Potency [6] | Potency [7] | Potency [8] | Potency [9]

CCCCCCC(O)CCCCCCCCCCC(=O)O (stereo unspecified)
inactive: Potency [1] | Potency [2] | Potency [3] | Potency [4] | Potency [5] | Potency [6] | Potency [7] | Potency [8] | Potency [9] | Potency [10]

CC(C(O)c1ccc(O)cc1)N1CCC(Cc2ccccc2)CC1 (stereo unspecified)
inactive: Potency [1] | Potency [2] | Potency [3] | Potency [4] | Potency [5] | Potency [6] | Potency [7] | Potency [8] | Potency [9] | Potency [10]

O=S(=O)(O)c1ccc2nc(-c3ccccc3)[nH]c2c1
inactive: Potency [1] | Potency [2] | Potency [3] | Potency [4] | Potency [5] | Potency [6] | Potency [7] | Potency [8]

O=C(O)c1cn(-c2ccc(F)cc2)c2cc(N3CCNCC3)c(F)cc2c1=O
inactive: Potency [1] | Potency [2] | Potency [3] | Potency [4] | Potency [5] | Potency [6] | Potency [7] | Potency [8] | Potency [9] | Potency [10]

C#CC(C)(CC)OC(=O)c1ccccc1C(=O)O (stereo unspecified)
inactive: Potency [1] | Potency [2] | Potency [3] | Potency [4] | Potency [5] | Potency [6] | Potency [7] | Potency [8] | Potency [9]

CCN(CC)C(=O)Nc1ccc(OCC(O)CNC(C)(C)C)c(C(C)=O)c1 (stereo unspecified)
inactive: Potency [1] | Potency [2] | Potency [3] | Potency [4] | Potency [5] | Potency [6] | Potency [7] | Potency [8] | Potency [9]

CC1COC(=O)O1 (stereo unspecified)
inactive: Potency [3] | Potency [4] | Potency [5] | Potency [6] | Potency [7] | Potency [8] | Potency [10]
inactive and 43.6 µM (active): Potency [1] | Potency [2] | Potency [9]

O=C(O)Cn1cnnn1
inactive: Potency [1] | Potency [2] | Potency [3] | Potency [4] | Potency [5] | Potency [6] | Potency [7] | Potency [8] | Potency [9] | Potency [10]

O=c1n(CC2CO2)c(=O)n(CC2CO2)c(=O)n1CC1CO1 (stereo unspecified)
inactive: Potency [1] | Potency [2] | Potency [3] | Potency [4] | Potency [6] | Potency [7] | Potency [8] | Potency [9]

CCCCC/C=C/CC1CC(=O)OC1=O (stereo unspecified)
inactive: Potency [1] | Potency [2] | Potency [3] | Potency [4] | Potency [5] | Potency [6] | Potency [8] | Potency [10]

C=CC(=O)OCCCCCCCC
inactive: Potency [1] | Potency [2] | Potency [3] | Potency [4] | Potency [5] | Potency [6] | Potency [7] | Potency [8] | Potency [10]

O=C1OC2(c3ccc(O)cc3Oc3cc(O)ccc32)c2ccccc21
inactive: Potency [4] | Potency [6] | Potency [8]
active: Potency [1] 1.55 µM and 301 nM | Potency [2] 616 nM and 301 nM | Potency [3] 692 nM and 848 nM | Potency [7] 616 nM and 1.2 µM | Potency [9] 692 nM and 301 nM
